Laboratory results as given in PubChem BioAssay AID1159580 (chemical genetic matrix, 2015).
The campaign covered roughly 5,500 compounds. About 2,000 (36%) were called active. About 18% were inconclusive and are not listed. No stated cut-off is given here; in the data, active means normalized growth mostly below about 0.91 (no sharp cut-off); inconclusive means no clear call, values can overlap the other calls; inactive means mostly above about 0.92. The list shows a part of the results.

Test: chemical genetic growth profiling, strain panel (AID 1159580);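 further: tested at 20 µM; growth read once vehicle control cultures reached saturation at 30 °C; 1 = growth at the plate median or of vehicle wells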
Settings: S. cerevisiae deletion strains, growth OD
[1] = locus YDL101C, strain DUN1, stronger effect = lower value
[2] = locus YHR030C, strain SLT2, stronger effect = lower value

Measured: normalized growth

N/C(=N/O)c1cnccc1C(F)(F)F
inactive: locus YAL013W, strain DEP1, stronger effect = lower value 0.987 | locus YBR229C, strain ROT2, stronger effect = lower value 1.01 | [1] 1.01 | locus YDL134C, strain PPH21, stronger effect = lower value 0.999 | locus YDR150W, strain NUM1, stronger effect = lower value 0.986 | locus YEL061C, strain CIN8, stronger effect = lower value 0.998 | locus YGR078C, strain PAC10, stronger effect = lower value 0.994 | [2] 0.978 | locus YHR087W, strain rtc3, stronger effect = lower value 0.986 | locus YJL187C, strain SWE1, stronger effect = lower value 0.991 | locus YJR043C, strain POL32, stronger effect = lower value 0.993 | locus YJR075W, strain HOC1, stronger effect = lower value 0.993 | locus YKL190W, strain CNB1, stronger effect = lower value 0.997 | locus YLR039C, strain RIC1, stronger effect = lower value 1.04 | locus YLR058C, strain SHM2 (second series), stronger effect = lower value 0.993 | locus YLR085C, strain ARP6, stronger effect = lower value 0.976 | locus YLR262C, strain YPT6, stronger effect = lower value 0.99 | locus YML094W, strain GIM5, stronger effect = lower value 1.05 | locus YMR219W, strain ESC1, stronger effect = lower value 0.996 | locus YMR263W, strain SAP30, stronger effect = lower value 0.977 | locus YMR307W, strain GAS1, stronger effect = lower value 0.958 | locus YNL153C, strain GIM3, stronger effect = lower value 1.01 | locus YNL298W, strain CLA4 (second series), stronger effect = lower value 0.996 | locus YNL322C, strain KRE1, stronger effect = lower value 1 | locus YNR030W, strain Alg12, stronger effect = lower value 0.999 | locus YPL055C, strain LGE1, stronger effect = lower value 0.989 | locus YPL241C, strain CIN2, stronger effect = lower value 1.03 | locus YPR135W, strain CTF4, stronger effect = lower value 1.01

FC(F)(F)c1ccncc1-c1nc(-c2ccc(Cl)cc2)cs1
active: [2] 0.78 | locus YLR113W, strain HOG1, stronger effect = lower value 0.686 | locus YPL256C, strain CLN2, stronger effect = lower value 0.682
inactive: locus YAR019C, strain CDC15, stronger effect = lower value 0.982 | locus YBL105C, strain PKC1, stronger effect = lower value 0.984 | locus YBR135W, strain CKS1, stronger effect = lower value 0.98 | locus YBR136W, strain MEC1, stronger effect = lower value 0.982 | locus YBR160W, strain CDC28, stronger effect = lower value 0.985 | locus YDL017W, strain CDC7, stronger effect = lower value 0.991 | locus YDL028C, strain MPS1, stronger effect = lower value 0.978 | [1] 0.97 | locus YDL108W, strain KIN28, stronger effect = lower value 0.984 | locus YDL132W, strain cdc53, stronger effect = lower value 0.973 | locus YDL214C, strain PRR2, stronger effect = lower value 0.914 | locus YDR052C, strain DBF4, stronger effect = lower value 0.989 | locus YDR054C, strain cdc34, stronger effect = lower value 0.979 | locus YDR226W, strain ADK1, stronger effect = lower value 0.979 | locus YDR477W, strain SNF1, stronger effect = lower value 0.949 | locus YER123W, strain YCK3, stronger effect = lower value 0.852 | locus YER133W, strain GLC7, stronger effect = lower value 0.936 | locus YFL009W, strain cdc4, stronger effect = lower value 0.981 | locus YFL029C, strain CAK1, stronger effect = lower value 0.977 | locus YFR003C, strain YPI1, stronger effect = lower value 0.985 | locus YFR019W, strain FAB1, stronger effect = lower value 0.887 | locus YFR028C, strain CDC14, stronger effect = lower value 0.976 | locus YGR040W, strain KSS1, stronger effect = lower value 0.923 | locus YGR052W, strain FMP48, stronger effect = lower value 0.869 | locus YGR092W, strain DBF2, stronger effect = lower value 0.933 | locus YHR079C, strain IRE1, stronger effect = lower value 0.775 | locus YHR082C, strain KSP1, stronger effect = lower value 1 | locus YHR205W, strain SCH9, stronger effect = lower value 0.894 | locus YIL147C, strain SLN1, stronger effect = lower value 0.987 | locus YJL095W, strain BCK1, stronger effect = lower value 0.759 | locus YJL128C, strain PBS2, stronger effect = lower value 0.896 | locus YJL157C, strain FAR1, stronger effect = lower value 0.927 | locus YJR016C, strain ILV3, stronger effect = lower value 0.979 | locus YJR066W, strain TOR1 (second series), stronger effect = lower value 0.937 | locus YJR066W, strain TOR1, stronger effect = lower value 1.01 | locus YKL048C, strain ELM1, stronger effect = lower value 0.955 | locus YKL067W, strain YNK1, stronger effect = lower value 0.922 | locus YKL101W, strain HSL1, stronger effect = lower value 0.919 | locus YKL193C, strain SDS22, stronger effect = lower value 0.986 | locus YKL203C, strain TOR2, stronger effect = lower value 1.01 | locus YLR133W, strain CKI1, stronger effect = lower value 0.911 | locus YLR403W, strain SFP1, stronger effect = lower value 0.934 | locus YML070W, strain DAK1, stronger effect = lower value 0.878 | locus YMR001C, strain CDC5, stronger effect = lower value 0.986 | locus YMR205C, strain PFK2 (second series), stronger effect = lower value 0.905 | locus YMR277W, strain FCP1, stronger effect = lower value 0.962 | locus YNL006W, strain LST8, stronger effect = lower value 0.99 | locus YNL020C, strain ARK1, stronger effect = lower value 0.906 | locus YNL161W, strain CBK1, stronger effect = lower value 0.971 | locus YNL183C, strain NPR1, stronger effect = lower value 0.774 | locus YNL207W, strain RIO2, stronger effect = lower value 0.987 | locus YNL222W, strain SSU72, stronger effect = lower value 0.98 | locus YNL307C, strain MCK1 (second series), stronger effect = lower value 0.922 | locus YOL078W, strain AVO1, stronger effect = lower value 0.972 | locus YOL136C, strain PFK27, stronger effect = lower value 0.868 | locus YOR061W, strain CKA2, stronger effect = lower value 0.933 | locus YOR119C, strain RIO1, stronger effect = lower value 0.975 | locus YOR231W, strain MKK1, stronger effect = lower value 0.766 | locus YOR329C, strain SCD5, stronger effect = lower value 0.981 | locus YPL031C, strain PHO85, stronger effect = lower value 0.917 | locus YPL153C, strain RAD53, stronger effect = lower value 0.917 | locus YPL204W, strain HRR25, stronger effect = lower value 0.908 | locus YPL209C, strain IPL1, stronger effect = lower value 0.987 | locus YPR025C, strain CCL1, stronger effect = lower value 0.988 | locus YPR106W, strain ISR1, stronger effect = lower value 0.956 | locus YPR111W, strain DBF20, stronger effect = lower value 0.949 | strain NNK1, stronger effect = lower value 0.942 | strain TSCII, stronger effect = lower value 0.972
